# 14-3-3g Raf – alters human 14-3-3 gamma binding to Raf peptide; FP, 14-3-3gamma / TMR-pS259-Raf peptide binding; inhibition, % at 40 µM; actives 0.19% (n = 160,000); AID 422; in the data active = inhibition above about 30%;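 note: 0% = protein plus tracer without compound and 100% = blank with tracer alone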
# Target sequence (P61981 whole entry, looked up): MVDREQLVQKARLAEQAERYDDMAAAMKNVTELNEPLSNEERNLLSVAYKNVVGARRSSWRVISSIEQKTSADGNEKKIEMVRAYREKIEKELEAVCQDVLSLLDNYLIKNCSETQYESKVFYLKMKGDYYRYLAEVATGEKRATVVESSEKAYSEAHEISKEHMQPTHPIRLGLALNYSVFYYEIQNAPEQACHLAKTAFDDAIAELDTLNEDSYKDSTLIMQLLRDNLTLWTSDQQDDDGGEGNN
# Numbers without * were called inactive; ! = not active in a repeat. Only a selection was taken, and hits are over-represented in it overall.
SMILES,14-3-3g Raf
O=C(CN1CCN(Cc2ccc(F)cc2)C1=O)NCc1ccccc1Cl,-10
NC(=O)c1ccc(N2CCCCC2)c(N2C(=O)C3C4C=CC(C4)C3C2=O)c1 (centres undefined),2
CCS(=O)(=O)Nc1ccc(C2=NN(S(=O)(=O)CC)C(c3ccccc3F)C2)cc1 (centres undefined),-279
O=C(Nc1cccc(Cl)c1)N1CCN(c2ccc([N+](=O)[O-])cc2)CC1,-2
CC(=O)N1CCc2cc(Br)cc(S(=O)(=O)CCC(=O)N3CC=C(c4ccccc4)CC3)c21,-9
Nc1ccc2nc(-c3ccc4nc(N)sc4c3)[nH]c2c1,-22
COC(=O)c1c(NC(=O)COc2ccccc2C(C)(C)C)sc2c1CCCC2,1
Oc1ccc(Br)cc1CN1CCN(Cc2ccccc2C(F)(F)F)CC1,0
CCOC(=O)C1=C(C)NC2=C(C(=O)CC(C)(C)C2)C1c1ccccn1 (centres undefined),-5
CCc1ccc(C2Nc3ccccc3-c3nnc(SC)nc3O2)cc1 (centres undefined),149*
O=C1c2ccccc2-c2nc(-c3ccccc3)cc3cccc1c23,-14
COc1ccc(COC(=O)C2=C(C)NC3=C(C(=O)CC(c4cccs4)C3)C2c2ccc(C)c([N+](=O)[O-])c2)cc1 (centres undefined),-1
Cc1ccc(C)c(NC(=O)c2ccccc2F)c1,-1
C=CCn1c(SCC(=O)O)nnc1-c1ccc2c(c1)OCO2,-7
CCCCOC(=O)N1CCOCCOCCN(C(=O)OCCCC)CCOCCOCC1,0
Cc1ccc(C(=O)NCC(C)(C)O)cc1,67*
O=C(NCc1ccc(F)cc1)C(Sc1ccccc1)c1ccccc1 (centres undefined),-1
Nc1ccc(NCCO)c(N)c1,91*
COc1ccc(-n2sc3c(c2=S)-c2cc(C)c(C)cc2NC3(C)C)cc1OC,-8
Cc1ccc(S(=O)(=O)Nc2cc(C(=O)NCc3cccnc3)ccc2N2CCCCC2)cc1,37*
CC1(C)CC(=O)C2=C(C1)N=C1c3ccccc3C(=O)C1C2c1cc([N+](=O)[O-])ccc1O (centres undefined),-64
CC(C)Nc1cc2c(NC(C)C)onc2c2c1C(=O)c1ccccc1C2=O,87*
COC(=O)C(C(=O)OC)c1cc(Br)c2noc3c2c1C(=O)c1ccccc1-3,-57
CCCCC1(C(=O)OCC)CC(CN2CCOCC2)OC1=O (centres undefined),54*
NC(=O)c1c(NC(=O)c2ccc(F)cc2)sc2c1CCCC2,-12
SMILES,14-3-3g Raf
Cc1ccc(O)c(N=Cc2ccc(OCc3ccccc3)cc2)c1,-19
NC(=O)CSc1nc2c(c(=O)n1-c1ccccc1)C1(CCCC1)Cc1ccccc1-2,0
Oc1ccc(Cl)cc1C=Nc1ccc2nc(-c3ccccc3)[nH]c2c1,30*
COc1cccc(-n2c(=O)c3c4c(sc3n(CC(=O)OCc3ccccc3)c2=O)CCCC4)c1,-5
C=CCNc1ccc2c3c(cccc13)C(=O)N(C)C2=O,4
CC1=NN(C(=O)c2ccc(Cl)cc2)C(O)(c2cccc([N+](=O)[O-])c2)C1 (centres undefined),-4
CCn1cc(C(=O)NC2CCCCC2)c(=O)c2cc(S(=O)(=O)N3CCCCCC3)ccc21,6
CCCN(CCC)Cc1c(C)[nH]c2ccc(CC)cc2c1=O,-8
CC1=NN(C(=O)c2ccc(Cl)cc2)C(C)(C)C1,49*
O=C(O)c1cc(-c2ccc(F)cc2)nc2ccccc12,2
COc1cc2c(cc1OC)C(C(=O)NCCCN1CCOCC1)C1c3ccccc3CCN1C2=O (centres undefined),-1
O=C(NCc1ccccn1)c1cc(Nc2cccc(C(F)(F)F)c2)nc2ccccc12,152*
CCCCNc1ncc2cc3ccccc3nc2c1C#N,90*
CC(C)OCCCNC(=O)c1cc(Nc2cccc(C(F)(F)F)c2)nc2ccccc12,-5
O=C(NCCSc1c(-c2ccccc2)[nH]c2ccccc12)c1ccc2c(c1)OCO2,-5
CC(Nc1cc(N2CCN(C(=O)c3ccccc3Cl)CC2)ccc1[N+](=O)[O-])c1ccccc1 (centres undefined),3
Nc1cc([N+](=O)[O-])cc2sn(-c3ccccc3)c(=O)c12,-4
O=C(O)c1ccc2c3c(cccc13)C(=O)N(c1ccc(Cl)cc1)C2=O,-8
Cc1nc(SCC(=O)c2cc3ccccc3oc2=O)c(C#N)c(C)c1C,6
CSc1nnc2c3ccccc3n(Cc3ccccc3)c2n1,-7
COc1ccc(Nc2ccc3c4c(ncnc24)-c2ccccc2C3=O)cc1,-72
O=C(NCCc1ccc(Cl)cc1)C1CCC(CNS(=O)(=O)c2ccccc2)CC1 (centres undefined),-10
O=[N+]([O-])c1c(Nc2ccc3c(c2)OCO3)ccc2nonc12,-1
CCc1ccc(Nc2cc(C(=O)O)c3ccccc3n2)cc1,-3
CCN1C(=O)c2cccc3c(S(=O)(=O)N4CCCc5ccccc54)ccc1c23,33*
SMILES,14-3-3g Raf
COC(=O)c1ccc2c(c1)C(=O)N(c1nccs1)C2=O,-18
COCCCNC(=O)CSc1ccc2c3c(cccc13)C(=O)c1ccccc1-2,105*
CCC(=O)Nc1ccc(S(=O)(=O)Nc2cc(C)on2)cc1,-6
CCCOc1ccc(NC(=O)C2CC(=O)N(CC)C(=Nc3ccc(C)c(C)c3)S2)cc1 (centres undefined),-8
Fc1cccc(C2C=C(c3cccs3)Nc3nnnn32)c1 (centres undefined),63*
COc1ccc(Cl)cc1C(=O)Nc1c2c(nn1-c1cccc(Cl)c1)CS(=O)(=O)C2,-7
O=C(O)CCC(=O)N(c1ccccc1)c1ccccc1C(=O)O,-7
N#Cc1c(N=Cc2ccc([N+](=O)[O-])s2)sc2c1CCCC2,63*
Cc1ccc(-[n+]2c(C)c(C(=O)c3ccccc3)n3c(C)csc32)cc1,0
Cc1cccc(NC(=O)CCN2C(=S)NC(C)(C)CC2C)c1C (centres undefined),4
CCOC(=O)C1=C(C)NC(C)=C(C(=O)OCC)C1c1ccc(-c2ccccc2Cl)o1,-19
CCCCNC(=O)C1CCC(=O)N(c2ccc(OC)cc2)C1c1ccc(OC)cc1 (centres undefined),-2
O=C(CCCn1c(=O)c2ccccc2n(Cc2cc(=O)n3ccccc3n2)c1=O)NCc1ccc(F)cc1,-5
Cc1ccc(S(=O)(=O)NCc2ccc(C(=O)NC(C)c3ccccc3)cc2)cc1 (centres undefined),3
O=C(Nc1cccc(Cl)c1)c1ccc(F)c(S(=O)(=O)N2CCCc3ccccc32)c1,-8
CC1(C)CC(=O)c2sc(NC(=O)CSC(=O)c3ccccc3)nc2C1,-15
CC(=O)c1cccc(NC(=O)c2cc3nc(-c4ccc(Cl)cc4)cc(C(F)(F)F)n3n2)c1,2
CCS(=O)(=O)N1N=C(c2ccc(NS(C)(=O)=O)cc2)CC1c1ccc(C)cc1 (centres undefined),-212
O=C(CCN1C(=O)c2ccccc2C1=O)NCc1ccccn1,177*
COc1cccc(C(=O)N2CC(=O)Nc3ccc(F)cc3C2c2ccc(F)cc2)c1OC (centres undefined),-9
CCCOc1ccc(-c2nc3c(C(=O)OC)c[nH]n3c2NC2CCCCC2)cc1OC,-8
O=C(NCCc1ccccc1)c1cccn2c(=O)c3cc(Cl)ccc3nc12,-8
O=C(Oc1ccccc1)OC1CCS(=O)(=O)C1 (centres undefined),-18

# Assay outcomes as filed in PubChem BioAssay.
